Consider 26 molecules from PubChem BioAssay.

A number with no mark means an inactive call. Calls of active or inactive are those of the source. Cut-off read from the data, not from the text of the source, unless noted: active = inhibition above about 33%; inactive = the rest.

A short description of experiment [1]: StAR promoter reporter inhibitors, counter-screen for LRH-1 inverse agonist project, cell-based, luminescence, high throughput (AID 651611; in the data active = inhibition above about 28%). Conditions: StAR promoter luciferase reporter counterscreen, at 3.6 µM, active compounds read high.
Experiment [2] addresses Nuclear receptor subfamily 5 group A member 2 (Homo sapiens) (UniProt O00482). Description: NR5A2 activity suppression in reporter cells – cell-based, luminescence, confirmation (AID 651613; in the data active = inhibition above about 42%;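 note: HEK293T cells co-transfected with LRH-1 and StAR promoter luciferase reporter; 0% = vehicle wells and 100% = parental cells lacking receptor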). Particulars: cell-based LRH-1 luciferase reporter, inverse agonism; at 3.6 µM; active compounds read high.
Experiment [3] concerns the target Steroidogenic factor 1 (Homo sapiens) (UniProt Q13285). The experiment in a line: inverse agonism at SF1 nuclear receptor – cell-based, luminescence, high throughput, counter-screen for LRH-1 inverse agonist project (AID 651614; in the data active = inhibition above about 44%;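 note: cells cotransfected with StAR promoter reporter and SF1 expression vector; 0% = vehicle on cells with receptor and 100% = vehicle on cells lacking receptor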). Conditions: cell-based SF1 luciferase reporter, at 3.6 µM, active compounds read high.
Experiment [4] can be described thus: compounds suppressing VP16-driven luciferase signal – cell-based, luminescence, high throughput, counter-screen for LRH-1 inverse agonist project (AID 651615). Conditions: Gal4-VP16 luciferase reporter cells, at 3.6 µM, active compounds read high.

Sequence of Steroidogenic factor 1 (Homo sapiens) (Q13285 whole entry, looked up, the tested form may be a part): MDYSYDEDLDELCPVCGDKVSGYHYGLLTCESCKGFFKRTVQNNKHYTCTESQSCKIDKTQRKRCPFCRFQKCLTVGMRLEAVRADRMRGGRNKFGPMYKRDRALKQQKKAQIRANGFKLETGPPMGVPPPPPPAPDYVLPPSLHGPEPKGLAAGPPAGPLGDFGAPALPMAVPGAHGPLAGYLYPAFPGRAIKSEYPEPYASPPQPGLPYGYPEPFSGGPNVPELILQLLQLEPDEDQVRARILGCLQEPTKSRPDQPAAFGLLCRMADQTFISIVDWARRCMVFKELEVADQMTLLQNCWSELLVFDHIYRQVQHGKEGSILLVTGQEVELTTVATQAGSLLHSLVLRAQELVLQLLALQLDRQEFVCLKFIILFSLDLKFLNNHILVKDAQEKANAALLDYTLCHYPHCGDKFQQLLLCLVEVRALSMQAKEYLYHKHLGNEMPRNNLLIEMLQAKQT
Sequence of Nuclear receptor subfamily 5 group A member 2 (Homo sapiens) (O00482 whole entry, looked up): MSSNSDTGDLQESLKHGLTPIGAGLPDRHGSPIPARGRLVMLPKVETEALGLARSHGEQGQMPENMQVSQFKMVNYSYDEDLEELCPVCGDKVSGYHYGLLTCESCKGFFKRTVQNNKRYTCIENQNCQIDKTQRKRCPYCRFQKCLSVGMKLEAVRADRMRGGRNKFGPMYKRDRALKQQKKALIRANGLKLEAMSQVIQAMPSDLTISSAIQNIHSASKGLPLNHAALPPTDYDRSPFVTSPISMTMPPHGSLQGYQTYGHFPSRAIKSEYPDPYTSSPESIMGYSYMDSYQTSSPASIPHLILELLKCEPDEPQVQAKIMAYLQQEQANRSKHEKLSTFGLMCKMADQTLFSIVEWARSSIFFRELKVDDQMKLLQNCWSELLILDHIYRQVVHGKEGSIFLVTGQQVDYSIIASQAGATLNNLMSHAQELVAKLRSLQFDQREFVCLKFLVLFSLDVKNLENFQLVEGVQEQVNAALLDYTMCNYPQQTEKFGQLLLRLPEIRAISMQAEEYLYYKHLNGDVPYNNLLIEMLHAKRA

As for `Cc1cc(OCC(=O)Nc2ccc(OCc3ccccc3)cc2)nc(C(C)C)n1`, the inhibition in experiment [1] is -0.66%; in experiment [2], 48% (active); in experiment [3] it was 32.4%; in experiment [4] it was 15.2%.
For `Cc1ccc(NC(=O)COC(=O)C(NS(=O)(=O)c2ccc(Cl)cc2)C(C)O)c(Br)c1` (centres undefined), the inhibition was 3.18% in experiment [1], 55.3% (active) in experiment [2], 57.6% (active) in experiment [3] and -12.9% in experiment [4].
On to `Cc1ccc2nc(-c3ccc(NS(C)(=O)=O)cc3)cc(-c3ccccc3)c2c1`, for which the inhibition is 8.04% in experiment [1], 51.1% (active) in experiment [2], 51.8% (active) in experiment [3] and -2.14% in experiment [4].
With `CCCOc1ccc(N)cc1N`, the inhibition in experiment [1] was 11.1%; in experiment [2], 21.4%; in experiment [3], 27%; in experiment [4], -3.38%.
Regarding `O=C(CCl)Nc1cccn2ncnc12`, the inhibition is 33.1% (active) in experiment [1], 49.3% (active) in experiment [2], 54.6% (active) in experiment [3] and -31.4% in experiment [4].
For `O=C(Nc1cccc(NC(=O)c2ccc([N+](=O)[O-])o2)c1)c1ccco1` the same measures were 23.5%, 69% (active), 70.5% (active) and -8.09%.
Turning to `CCOC(=O)c1c(N)n(CCOC(=O)c2cccs2)c2nc3ccccc3nc12`, the inhibition in experiment [1] was 0.69%; in experiment [2], 21.6%; in experiment [3] it was 23.7%; in experiment [4], -11.6%.
Consider `CCOC(=O)c1c2c(n(Cc3ccccc3)c1C)C(=O)C(=O)c1ccccc1-2`, for which the inhibition in experiment [1] is 48.7% (active); in experiment [2], 60.6% (active); in experiment [3] it was 71.6% (active); in experiment [4], 54.6% (active).
As for `Cn1ncc(Cl)c1C(=O)NCc1ccc2c(c1)OCO2`, the inhibition in experiment [1] is -2.54%; in experiment [2], 45.4% (active); in experiment [3] it was 50.1% (active); in experiment [4], 15.7%.
`O=C(Nc1ccc(NC(=O)c2ccc([N+](=O)[O-])o2)cc1Cl)c1ccco1`: the inhibition in experiment [1] is 19.6%; in experiment [2], 59.8% (active); in experiment [3] it was 73% (active); in experiment [4], -20.2%.
As for `CCCCc1c(O)nc(SCC(=O)Nc2ccc(OC)cc2)n(-c2ccc(C)c(C)c2)c1=O`, the inhibition was 24% in experiment [1], 60% (active) in experiment [2], 51% (active) in experiment [3] and -5.8% in experiment [4].
Turning to `COc1ccc(OCCNC(=O)C2(C)CCN2Cc2ccc(SC)cc2)cc1` (centres undefined), the inhibition is 1.32% in experiment [1], 46% (active) in experiment [2], 45.9% (active) in experiment [3] and 2.76% in experiment [4].
The like results for `COc1cccc(/C=N/Nc2nc(Nc3ccccc3)nc(-n3nc(C)cc3C)n2)c1O` were, in that order, 40.7% (active), -7.01%, 0.2% and -6.05%.
For `CCOc1ccc(CCNC(=O)COC(=O)c2cc([N+](=O)[O-])ccc2N2CCOCC2)cc1OCC` the same measures were 9.91%, 58.4% (active), 56.6% (active) and -11.1%.
For the molecule `CC(Nc1ncnc2ccccc12)c1ccccc1` (centres undefined), the inhibition in experiment [1] was 20.9%; in experiment [2], 60.2% (active); in experiment [3] it was 67.9% (active); in experiment [4] it was 53.7% (active).
For `CCn1c(SCC(=O)Nc2ccc(N3CCOCC3)cc2)nnc1-c1ccco1`, the inhibition was 3.02% in experiment [1], 58% (active) in experiment [2], 47.3% (active) in experiment [3] and 10.2% in experiment [4].
As for `COc1ccc(Oc2ccccc2/C=N/O)cc1`, the inhibition in experiment [1] is 2.42%; in experiment [2] it was 57% (active); in experiment [3], 58.1% (active); in experiment [4], 42.5% (active).
With `COc1ccc(C2=Nn3c(nnc3-c3ccncc3)SC2)cc1OC`, the inhibition was 24.5% in experiment [1], 48% (active) in experiment [2], 39.6% in experiment [3] and -2.76% in experiment [4].
For `O=C(N/N=C/c1ccc([N+](=O)[O-])s1)C(O)c1ccccc1` (centres undefined), the inhibition in experiment [1] is 25.9%; in experiment [2] it was 46.7% (active); in experiment [3] it was 62.2% (active); in experiment [4], -11.9%.
For `CCC(C)NC(=O)c1ccc2c(c1)N(Cc1ccccc1)C(=O)CS2` (centres undefined), the inhibition in experiment [1] was 7.12%; in experiment [2] it was 49.2% (active); in experiment [3], 51.5% (active); in experiment [4] it was 3.22%.
The like results for `COc1ccc(CC(N)c2csc(Nc3ncccn3)n2)cc1` (centres undefined) were, in that order, 49.2% (active), 26.2%, 33.1% and 15.5%.
`NC(=O)c1ccc(NC(=O)COC(=O)C2COc3ccccc3O2)cc1` (centres undefined): the inhibition in experiment [1] is 21.9%; in experiment [2] it was 52.4% (active); in experiment [3] it was 56.7% (active); in experiment [4], -20.5%.
The like results for `O=C(CSc1ncnc2c1cnn2Cc1ccccc1)Nc1ccc2c(c1)OCCO2` were, in that order, 2.88%, 61.3% (active), 54% (active) and 2.68%.
Take `O=C(N/N=C/c1ccc([N+](=O)[O-])o1)c1ccccc1-n1cccc1`: the inhibition in experiment [1] is 32.3% (active); in experiment [2], 71.6% (active); in experiment [3] it was 63.4% (active); in experiment [4], 0.97%.
Turning to `Clc1ccccc1-c1nnc2sc(-c3ccncc3)nn12`, the inhibition in experiment [1] is 15.3%; in experiment [2], 52.6% (active); in experiment [3], 50.9% (active); in experiment [4], 3.81%.
The like results for `CC(=O)N(/N=C/c1ccc([N+](=O)[O-])o1)c1nc2ccccc2c(=O)n1-c1ccccc1` were, in that order, 19.4%, 69% (active), 55.2% (active) and 2.37%.
